Experimental data as given in paper PMC7862700, “An all-to-all approach to the identification of sequence-specific readers for epigenetic DNA modifications on cytosine”.

Key:
Assay in all cases: DAPPL (digital affinity profiling via proximity ligation, sequencing); 10 mM Tris-HCl pH 7.5, 50 mM NaCl, 1 mM DTT, 4% glycerol, room temperature, 30 min; GST-TFs on glutathione beads, 16-mer random dsDNA library, 0.1% formaldehyde crosslink after washing; high values mean tight binding
[1] = biological target: T1, FLI1 (Homo sapiens, UniProt Q01543 1-452); conditions: protein: recombinant; tags: N-terminal GST; dsDNA, one strand shown
T1 sequence: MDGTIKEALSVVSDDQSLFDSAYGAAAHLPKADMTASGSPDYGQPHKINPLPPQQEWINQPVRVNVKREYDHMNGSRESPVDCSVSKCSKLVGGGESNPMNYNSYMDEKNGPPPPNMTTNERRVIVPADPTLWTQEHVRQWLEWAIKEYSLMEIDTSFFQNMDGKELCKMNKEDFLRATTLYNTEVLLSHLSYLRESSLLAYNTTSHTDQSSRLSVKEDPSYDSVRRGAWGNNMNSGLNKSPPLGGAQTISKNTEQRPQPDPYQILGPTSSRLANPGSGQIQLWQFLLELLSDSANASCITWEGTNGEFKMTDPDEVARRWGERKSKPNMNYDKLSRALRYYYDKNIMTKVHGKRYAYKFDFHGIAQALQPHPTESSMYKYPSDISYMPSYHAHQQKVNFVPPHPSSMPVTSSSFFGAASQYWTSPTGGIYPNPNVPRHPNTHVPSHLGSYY
In short: (§1)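 Yeast served to express human transcription factors as GST fusions, which were then captured on glutathione beads and labelled with DNA barcodes. Pooled with a tag-only sample, they were incubated with 200 nmole of a 16-mer random double-stranded DNA library for 30 min at room temperature in Tris/NaCl/DTT/glycerol buffer, washed, crosslinked with 0.1% formaldehyde, ligated by proximity, amplified by PCR and sequenced. Dividing each hexamer's read frequency for a factor by its frequency for the tag-only sample gives the binding signal.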

[2] = biological target: T2, ELK1 (Homo sapiens, UniProt P19419 1-428); conditions: protein: recombinant; tags: N-terminal GST; dsDNA, one strand shown
T2 sequence: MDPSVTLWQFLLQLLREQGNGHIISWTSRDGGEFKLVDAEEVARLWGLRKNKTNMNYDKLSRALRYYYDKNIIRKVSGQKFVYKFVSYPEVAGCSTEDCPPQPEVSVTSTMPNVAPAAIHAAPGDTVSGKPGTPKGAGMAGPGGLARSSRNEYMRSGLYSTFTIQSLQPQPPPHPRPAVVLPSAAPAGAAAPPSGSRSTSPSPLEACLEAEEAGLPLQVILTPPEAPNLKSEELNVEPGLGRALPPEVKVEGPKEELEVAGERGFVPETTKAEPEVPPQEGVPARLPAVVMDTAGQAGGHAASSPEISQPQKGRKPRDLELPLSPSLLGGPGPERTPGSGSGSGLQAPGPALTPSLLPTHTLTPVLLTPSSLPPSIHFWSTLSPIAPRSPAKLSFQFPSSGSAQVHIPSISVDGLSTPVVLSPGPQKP
In short: as §1

[3] = biological target: T3, GABPA (Homo sapiens, UniProt Q06546 1-454); conditions: protein: recombinant; tags: N-terminal GST; dsDNA, one strand shown
T3 sequence: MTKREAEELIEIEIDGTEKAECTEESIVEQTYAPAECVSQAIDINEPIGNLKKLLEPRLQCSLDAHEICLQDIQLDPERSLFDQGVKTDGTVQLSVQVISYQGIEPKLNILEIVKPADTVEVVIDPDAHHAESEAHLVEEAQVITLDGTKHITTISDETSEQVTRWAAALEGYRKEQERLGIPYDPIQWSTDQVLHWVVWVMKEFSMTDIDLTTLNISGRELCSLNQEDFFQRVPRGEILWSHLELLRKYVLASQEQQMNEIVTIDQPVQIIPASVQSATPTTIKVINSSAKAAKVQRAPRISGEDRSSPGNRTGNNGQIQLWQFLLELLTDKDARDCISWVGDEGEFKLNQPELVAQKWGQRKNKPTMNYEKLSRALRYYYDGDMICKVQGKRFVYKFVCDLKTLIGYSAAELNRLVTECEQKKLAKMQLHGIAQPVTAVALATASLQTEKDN
In short: as §1

[4] = biological target: T4, ERG (Homo sapiens, UniProt P11308 1-479); conditions: protein: recombinant; tags: N-terminal GST; dsDNA, one strand shown
T4 sequence: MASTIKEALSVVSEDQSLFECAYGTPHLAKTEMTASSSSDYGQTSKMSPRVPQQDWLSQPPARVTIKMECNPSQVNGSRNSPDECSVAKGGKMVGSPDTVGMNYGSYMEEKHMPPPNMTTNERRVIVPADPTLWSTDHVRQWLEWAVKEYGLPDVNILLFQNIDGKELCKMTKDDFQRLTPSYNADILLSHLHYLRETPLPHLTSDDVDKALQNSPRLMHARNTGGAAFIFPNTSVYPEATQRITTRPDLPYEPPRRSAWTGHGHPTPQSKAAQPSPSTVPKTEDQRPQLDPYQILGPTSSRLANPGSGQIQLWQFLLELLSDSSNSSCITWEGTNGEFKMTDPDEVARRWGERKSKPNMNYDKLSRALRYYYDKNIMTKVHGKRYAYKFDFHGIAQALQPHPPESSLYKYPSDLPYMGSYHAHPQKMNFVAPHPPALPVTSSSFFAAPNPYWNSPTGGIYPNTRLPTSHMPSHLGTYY
In short: as §1

[5] = biological target: ELF1 (Homo sapiens, UniProt P32519 1-619); conditions: protein: recombinant; tags: N-terminal GST; dsDNA, one strand shown
Sequence of ELF1 (P32519 whole entry): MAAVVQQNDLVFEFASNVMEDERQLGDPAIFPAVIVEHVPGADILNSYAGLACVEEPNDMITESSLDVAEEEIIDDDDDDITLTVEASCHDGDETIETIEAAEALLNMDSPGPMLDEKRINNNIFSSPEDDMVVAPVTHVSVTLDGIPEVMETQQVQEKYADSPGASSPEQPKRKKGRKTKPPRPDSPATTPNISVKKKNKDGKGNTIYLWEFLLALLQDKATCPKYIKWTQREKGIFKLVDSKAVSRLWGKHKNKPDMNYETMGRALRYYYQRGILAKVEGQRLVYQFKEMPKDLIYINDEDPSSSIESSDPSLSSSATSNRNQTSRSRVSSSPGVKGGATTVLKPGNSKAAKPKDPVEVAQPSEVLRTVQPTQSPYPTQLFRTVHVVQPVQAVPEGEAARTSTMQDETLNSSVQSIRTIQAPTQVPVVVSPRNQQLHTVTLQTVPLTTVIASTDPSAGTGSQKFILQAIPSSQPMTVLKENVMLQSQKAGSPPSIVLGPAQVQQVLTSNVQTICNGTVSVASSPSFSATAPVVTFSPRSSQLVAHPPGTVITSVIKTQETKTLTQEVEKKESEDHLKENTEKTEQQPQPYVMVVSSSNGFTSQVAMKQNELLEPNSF
In short: as §1

[6] = biological target: T5, EHF (Homo sapiens, UniProt Q9NZC4 1-300); conditions: protein: recombinant; tags: N-terminal GST; dsDNA, one strand shown
T5 sequence: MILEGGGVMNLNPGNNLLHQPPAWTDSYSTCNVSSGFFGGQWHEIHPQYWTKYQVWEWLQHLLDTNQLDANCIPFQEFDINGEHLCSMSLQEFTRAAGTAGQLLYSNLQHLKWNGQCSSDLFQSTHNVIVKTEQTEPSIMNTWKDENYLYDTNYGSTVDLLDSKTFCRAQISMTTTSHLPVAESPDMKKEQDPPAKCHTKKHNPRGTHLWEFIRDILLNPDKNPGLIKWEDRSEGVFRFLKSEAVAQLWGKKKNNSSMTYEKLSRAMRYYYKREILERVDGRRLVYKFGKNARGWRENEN
In short: as §1

[7] = biological target: SPI1 (Homo sapiens, UniProt P17947 1-270); conditions: protein: recombinant; tags: N-terminal GST; dsDNA, one strand shown
In short: as §1

[8] = biological target: SPIB (Homo sapiens, UniProt Q01892 1-262); conditions: protein: recombinant; tags: N-terminal GST; dsDNA, one strand shown
Sequence of SPIB (Q01892 whole entry): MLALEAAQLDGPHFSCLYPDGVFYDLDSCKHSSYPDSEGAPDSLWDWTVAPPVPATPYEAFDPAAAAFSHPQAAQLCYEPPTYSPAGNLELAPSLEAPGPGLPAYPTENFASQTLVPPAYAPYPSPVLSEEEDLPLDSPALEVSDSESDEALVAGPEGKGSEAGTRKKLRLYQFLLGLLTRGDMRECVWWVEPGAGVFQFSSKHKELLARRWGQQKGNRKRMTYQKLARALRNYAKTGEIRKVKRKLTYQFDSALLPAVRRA
In short: as §1

[9] = biological target: T6, ELK3 (Homo sapiens, UniProt P41970 1-407); conditions: protein: recombinant; tags: N-terminal GST; dsDNA, one strand shown
T6 sequence: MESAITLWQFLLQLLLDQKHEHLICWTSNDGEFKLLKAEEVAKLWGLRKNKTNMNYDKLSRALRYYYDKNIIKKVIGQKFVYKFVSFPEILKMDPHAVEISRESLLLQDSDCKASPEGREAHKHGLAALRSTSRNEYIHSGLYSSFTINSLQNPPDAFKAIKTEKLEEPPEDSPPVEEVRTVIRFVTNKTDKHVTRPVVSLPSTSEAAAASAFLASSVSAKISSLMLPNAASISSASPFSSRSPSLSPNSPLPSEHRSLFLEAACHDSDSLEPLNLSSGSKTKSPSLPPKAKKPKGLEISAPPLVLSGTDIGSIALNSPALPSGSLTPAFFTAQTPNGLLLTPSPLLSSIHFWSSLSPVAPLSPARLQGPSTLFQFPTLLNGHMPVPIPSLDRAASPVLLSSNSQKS
In short: as §1

[10] = biological target: T7, FEV (Homo sapiens, UniProt Q99581 1-238); conditions: protein: recombinant; tags: N-terminal GST; dsDNA, one strand shown
T7 sequence: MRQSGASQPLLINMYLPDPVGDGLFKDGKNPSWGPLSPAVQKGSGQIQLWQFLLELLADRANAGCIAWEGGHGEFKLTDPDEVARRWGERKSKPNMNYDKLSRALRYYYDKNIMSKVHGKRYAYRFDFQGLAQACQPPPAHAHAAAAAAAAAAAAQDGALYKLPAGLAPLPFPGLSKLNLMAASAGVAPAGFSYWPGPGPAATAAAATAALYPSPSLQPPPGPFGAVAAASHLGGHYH
In short: as §1

[11] = biological target: ETV5 (Homo sapiens, UniProt P41161 1-510); conditions: protein: recombinant; tags: N-terminal GST; dsDNA, one strand shown
Sequence of ETV5 (P41161 whole entry): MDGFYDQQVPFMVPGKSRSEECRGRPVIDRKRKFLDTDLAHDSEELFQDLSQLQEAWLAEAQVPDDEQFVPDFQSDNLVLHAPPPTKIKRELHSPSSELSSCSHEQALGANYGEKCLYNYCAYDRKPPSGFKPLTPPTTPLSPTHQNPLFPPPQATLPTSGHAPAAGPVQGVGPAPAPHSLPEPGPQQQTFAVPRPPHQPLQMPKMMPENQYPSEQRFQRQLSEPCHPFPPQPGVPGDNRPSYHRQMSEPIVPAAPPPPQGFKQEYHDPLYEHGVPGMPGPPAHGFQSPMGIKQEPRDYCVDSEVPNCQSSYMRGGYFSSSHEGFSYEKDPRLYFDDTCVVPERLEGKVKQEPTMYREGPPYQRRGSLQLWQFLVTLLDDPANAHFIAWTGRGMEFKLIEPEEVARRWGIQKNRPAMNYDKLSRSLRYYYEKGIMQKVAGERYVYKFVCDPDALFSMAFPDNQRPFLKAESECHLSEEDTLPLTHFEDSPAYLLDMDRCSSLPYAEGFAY
In short: as §1

[12] = biological target: HSF1 (Homo sapiens, UniProt Q00613 1-529); conditions: protein: recombinant; tags: N-terminal GST; chain copies: 3; dsDNA, one strand shown
Sequence of HSF1 (Q00613 whole entry): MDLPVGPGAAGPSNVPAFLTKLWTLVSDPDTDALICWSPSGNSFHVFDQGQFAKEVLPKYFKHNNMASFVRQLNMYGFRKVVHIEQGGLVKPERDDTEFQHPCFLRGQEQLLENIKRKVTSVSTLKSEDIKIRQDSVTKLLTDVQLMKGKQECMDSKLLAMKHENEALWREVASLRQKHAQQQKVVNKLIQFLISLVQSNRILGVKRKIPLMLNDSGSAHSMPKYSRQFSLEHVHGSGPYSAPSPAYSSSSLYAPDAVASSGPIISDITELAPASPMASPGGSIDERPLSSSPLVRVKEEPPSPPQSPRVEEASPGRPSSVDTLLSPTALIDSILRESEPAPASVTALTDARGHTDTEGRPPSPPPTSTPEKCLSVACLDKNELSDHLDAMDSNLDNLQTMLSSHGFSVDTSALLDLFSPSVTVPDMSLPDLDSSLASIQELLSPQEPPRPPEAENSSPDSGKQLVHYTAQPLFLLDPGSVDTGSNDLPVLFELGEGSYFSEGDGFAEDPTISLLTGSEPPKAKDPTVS
In short: as §1

[13] = biological target: T8, SPIC (Homo sapiens, UniProt Q8N5J4 1-248); conditions: protein: recombinant; tags: N-terminal GST; dsDNA, one strand shown
T8 sequence: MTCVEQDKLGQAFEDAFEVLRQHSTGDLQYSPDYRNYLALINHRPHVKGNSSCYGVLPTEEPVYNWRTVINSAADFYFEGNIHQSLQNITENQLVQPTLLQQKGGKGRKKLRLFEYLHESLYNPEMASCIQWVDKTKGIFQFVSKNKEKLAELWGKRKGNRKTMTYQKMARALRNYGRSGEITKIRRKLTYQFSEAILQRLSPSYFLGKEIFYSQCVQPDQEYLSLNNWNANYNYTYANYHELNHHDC
In short: as §1

[14] = biological target: ELF4 (Homo sapiens, UniProt Q99607 1-663); conditions: protein: recombinant; tags: N-terminal GST; dsDNA, one strand shown
Sequence of ELF4 (Q99607 whole entry): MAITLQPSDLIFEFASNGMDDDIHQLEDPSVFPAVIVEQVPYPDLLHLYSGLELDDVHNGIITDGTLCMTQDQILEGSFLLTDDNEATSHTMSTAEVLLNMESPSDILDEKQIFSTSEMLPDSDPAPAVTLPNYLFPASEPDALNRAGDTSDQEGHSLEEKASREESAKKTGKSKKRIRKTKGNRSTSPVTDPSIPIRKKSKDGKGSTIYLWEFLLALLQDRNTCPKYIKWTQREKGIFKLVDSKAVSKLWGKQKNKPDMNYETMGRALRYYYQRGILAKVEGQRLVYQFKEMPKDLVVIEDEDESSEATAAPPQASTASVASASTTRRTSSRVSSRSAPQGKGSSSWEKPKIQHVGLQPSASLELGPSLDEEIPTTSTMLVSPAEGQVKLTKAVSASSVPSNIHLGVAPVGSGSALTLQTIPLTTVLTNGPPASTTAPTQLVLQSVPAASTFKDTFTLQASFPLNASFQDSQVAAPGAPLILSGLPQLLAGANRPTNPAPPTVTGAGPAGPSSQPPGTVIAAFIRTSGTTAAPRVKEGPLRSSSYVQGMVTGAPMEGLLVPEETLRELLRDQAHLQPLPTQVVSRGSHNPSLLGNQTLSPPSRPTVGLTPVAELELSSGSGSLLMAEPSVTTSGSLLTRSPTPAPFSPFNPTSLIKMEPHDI
In short: as §1

[15] = biological target: T9, ELK4 (Homo sapiens, UniProt P28324-2 1-405); conditions: protein: recombinant; tags: N-terminal GST; dsDNA, one strand shown
T9 sequence: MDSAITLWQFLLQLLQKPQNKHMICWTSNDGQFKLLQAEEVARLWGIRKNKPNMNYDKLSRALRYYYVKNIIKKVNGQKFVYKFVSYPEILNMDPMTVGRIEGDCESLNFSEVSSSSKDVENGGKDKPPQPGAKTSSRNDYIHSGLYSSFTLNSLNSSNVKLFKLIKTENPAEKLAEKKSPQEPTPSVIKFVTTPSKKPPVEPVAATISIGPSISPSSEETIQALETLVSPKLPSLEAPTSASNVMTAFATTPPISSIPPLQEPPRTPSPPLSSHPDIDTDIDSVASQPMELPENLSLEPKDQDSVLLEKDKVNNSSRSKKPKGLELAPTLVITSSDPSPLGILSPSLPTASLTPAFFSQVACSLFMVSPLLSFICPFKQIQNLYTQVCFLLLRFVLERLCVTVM
In short: as §1

[16] = biological target: T10, ETV2 (Homo sapiens, UniProt O00321 1-342); conditions: protein: recombinant; tags: N-terminal GST; dsDNA, one strand shown
T10 sequence: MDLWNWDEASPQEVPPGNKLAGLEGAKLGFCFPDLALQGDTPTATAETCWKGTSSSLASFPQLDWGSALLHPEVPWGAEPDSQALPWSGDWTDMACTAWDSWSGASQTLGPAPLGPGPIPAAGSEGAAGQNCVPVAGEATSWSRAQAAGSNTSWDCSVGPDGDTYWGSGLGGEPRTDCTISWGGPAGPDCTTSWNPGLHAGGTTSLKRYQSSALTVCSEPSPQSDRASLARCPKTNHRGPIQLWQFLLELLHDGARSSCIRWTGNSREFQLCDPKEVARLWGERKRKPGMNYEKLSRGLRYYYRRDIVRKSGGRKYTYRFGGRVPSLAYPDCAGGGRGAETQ
In short: as §1

[17] = biological target: T11, ELF3 (Homo sapiens, UniProt P78545 1-371); conditions: protein: recombinant; tags: N-terminal GST; dsDNA, one strand shown
T11 sequence: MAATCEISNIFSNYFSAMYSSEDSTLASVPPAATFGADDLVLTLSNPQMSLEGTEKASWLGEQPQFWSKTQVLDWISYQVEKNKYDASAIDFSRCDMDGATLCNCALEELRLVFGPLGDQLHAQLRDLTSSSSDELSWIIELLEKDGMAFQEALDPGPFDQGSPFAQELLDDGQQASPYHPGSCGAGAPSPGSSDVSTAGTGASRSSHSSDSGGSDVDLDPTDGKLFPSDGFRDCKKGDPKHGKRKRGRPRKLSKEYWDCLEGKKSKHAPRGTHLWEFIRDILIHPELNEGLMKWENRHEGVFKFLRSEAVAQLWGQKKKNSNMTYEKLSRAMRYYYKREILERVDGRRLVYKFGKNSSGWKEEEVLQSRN
In short: as §1

[18] = biological target: CRX (Homo sapiens, UniProt O43186 1-299); conditions: protein: recombinant; tags: N-terminal GST; dsDNA, one strand shown
Sequence of CRX (O43186 whole entry): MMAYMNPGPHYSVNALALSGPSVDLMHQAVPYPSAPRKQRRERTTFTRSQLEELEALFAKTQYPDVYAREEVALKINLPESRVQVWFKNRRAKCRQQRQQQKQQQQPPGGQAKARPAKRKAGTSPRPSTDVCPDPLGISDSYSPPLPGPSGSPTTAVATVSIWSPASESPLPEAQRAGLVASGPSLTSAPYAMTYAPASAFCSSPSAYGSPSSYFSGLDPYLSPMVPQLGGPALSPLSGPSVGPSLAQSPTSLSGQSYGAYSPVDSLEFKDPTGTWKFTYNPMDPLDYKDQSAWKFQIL
In short: as §1

[19] = biological target: ETV1 (Homo sapiens, UniProt P50549 1-477); conditions: protein: recombinant; tags: N-terminal GST; dsDNA, one strand shown
Sequence of ETV1 (P50549 whole entry): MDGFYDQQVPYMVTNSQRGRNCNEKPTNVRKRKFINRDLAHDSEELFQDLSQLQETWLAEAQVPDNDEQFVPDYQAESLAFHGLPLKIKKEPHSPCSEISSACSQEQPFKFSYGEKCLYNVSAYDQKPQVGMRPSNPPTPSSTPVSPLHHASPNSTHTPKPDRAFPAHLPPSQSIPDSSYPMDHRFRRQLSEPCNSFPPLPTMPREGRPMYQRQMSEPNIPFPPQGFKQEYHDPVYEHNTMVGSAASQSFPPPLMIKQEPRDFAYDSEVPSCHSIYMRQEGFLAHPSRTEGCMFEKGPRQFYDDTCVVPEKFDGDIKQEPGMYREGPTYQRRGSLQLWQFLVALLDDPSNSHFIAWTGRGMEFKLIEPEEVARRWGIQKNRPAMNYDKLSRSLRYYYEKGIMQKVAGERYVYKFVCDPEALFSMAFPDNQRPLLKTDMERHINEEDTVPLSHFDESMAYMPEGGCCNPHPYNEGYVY
In short: as §1

AGTGCT
binding signal [1]: 1.47 fold enrichment (6-mer frequency, TF over GST control) | binding signal [2]: 1.36 fold enrichment (6-mer frequency, TF over GST control) | binding signal [3]: 1.29 fold enrichment (6-mer frequency, TF over GST control) | binding signal [4]: 1.37 fold enrichment (6-mer frequency, TF over GST control) | binding signal [5]: 1.4 fold enrichment (6-mer frequency, TF over GST control) | binding signal [6]: 1.4 fold enrichment (6-mer frequency, TF over GST control) | binding signal [7]: 1.91 fold enrichment (6-mer frequency, TF over GST control) | binding signal [8]: 1.53 fold enrichment (6-mer frequency, TF over GST control) | binding signal [9]: 1.59 fold enrichment (6-mer frequency, TF over GST control) | binding signal [10]: 1.4 fold enrichment (6-mer frequency, TF over GST control) | binding signal [11]: 1.4 fold enrichment (6-mer frequency, TF over GST control) | binding signal [12]: 1.15 fold enrichment (6-mer frequency, TF over GST control) | binding signal [13]: 1.67 fold enrichment (6-mer frequency, TF over GST control) | binding signal [14]: 1.33 fold enrichment (6-mer frequency, TF over GST control) | binding signal [15]: 1.37 fold enrichment (6-mer frequency, TF over GST control) | binding signal [16]: 1.42 fold enrichment (6-mer frequency, TF over GST control) | binding signal [17]: 1.02 fold enrichment (6-mer frequency, TF over GST control) | binding signal [18]: 1.16 fold enrichment (6-mer frequency, TF over GST control) | binding signal [19]: 1.32 fold enrichment (6-mer frequency, TF over GST control)
